Reference: PubChem BioAssay

Assays:
[1] = test system: Human papillomavirus type 1a protein E7 (residues 44-93); assay: small molecules binding HPV E7 44-93 – biochemical, small-molecule microarray, residues 44-93, 635 nm fluorescence, primary screen (AID 1108); conditions: fluorescence 635 nm, higher = more signal;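 also: E7 fragment applied at 1 µg/mL in TBST for 1 h at 4 C; score combines spot fluorescence with its signal to noise ratio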
[2] = hepatitis C replication reporter changes, two-sided – Huh7 cells, luciferase reporter, HCV replication inhibitor project, primary screen (AID 1109); conditions: Huh7 HCV replicon luciferase reporter, 48 h; higher = more signal;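 also: huh7 hepatoma cells harbouring a luciferase neomycin HCV replicon reporter; luciferase luminescence as measure of HCV replicon replication; test concentration not given here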
[3] = target: Left-right determination factor 2 (Homo sapiens) (UniProt O00292); assay: small molecules binding LEFTY2 protein – biochemical, small-molecule microarray, 635 nm fluorescence scan, primary screen (AID 1110); conditions: higher = more signal
Sequence of Left-right determination factor 2 (Homo sapiens) (O00292 whole entry, looked up): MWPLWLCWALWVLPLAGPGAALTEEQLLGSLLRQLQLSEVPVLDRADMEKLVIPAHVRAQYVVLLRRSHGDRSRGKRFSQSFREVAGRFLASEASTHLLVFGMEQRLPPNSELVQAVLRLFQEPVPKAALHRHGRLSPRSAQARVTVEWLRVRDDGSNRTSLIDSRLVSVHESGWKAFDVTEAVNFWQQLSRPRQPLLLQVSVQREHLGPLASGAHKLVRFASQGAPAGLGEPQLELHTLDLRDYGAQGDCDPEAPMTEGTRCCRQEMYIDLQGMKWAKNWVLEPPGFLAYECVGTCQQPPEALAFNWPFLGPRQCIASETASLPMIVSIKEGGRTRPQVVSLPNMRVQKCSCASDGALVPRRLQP

[4] = target: Calmodulin-1 (Homo sapiens) (UniProt P0DP23); assay: small molecules binding calmodulin-1 with EGTA – biochemical, small-molecule microarray, Cy5-labelled CALM1, profiling panel (AID 1111); conditions: Cy5-CALM1 binding fluorescence, higher = more signal;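 also: labelled calmodulin applied in Tris saline Tween buffer holding calcium plus EGTA and DTT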
[5] = target: Calmodulin-1 (Homo sapiens) (UniProt P0DP23); assay: small molecules binding Ca-loaded calmodulin-1 – biochemical, small-molecule microarray, Cy5-labelled CALM1, plus calcium, artefact control for SMM control-protein annotation, profiling panel (AID 1112); conditions: Cy5-CALM1 binding fluorescence, higher = more signal;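 also: score merges spot fluorescence with signal to noise from triplicate slides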
[6] = probe aWnt5a binding to arrayed compounds – biochemical, biotinylated probe, 635/667 nm fluorescence, primary screen (AID 1113); conditions: small-molecule microarray, higher = more signal;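 also: score merges 667 nm fluorescence intensity with signal-to-noise per printed feature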
[7] = probe aShh binding to arrayed compounds – biochemical, biotinylated probe, 635/667 nm fluorescence, primary screen (AID 1114); conditions: small-molecule microarray, higher = more signal;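 also: probe is biotin-labelled aShh protein from a stem cell growth factor screen; measures binding of labelled protein to compounds printed on the slide; score merges feature fluorescence at 667 nm with signal-to-noise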
[8] = probe aNog binding to arrayed compounds – biochemical, biotinylated probe, 635/667 nm fluorescence, primary screen (AID 1115); conditions: small-molecule microarray, higher = more signal;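 also: probe is biotinylated aNog protein used at 0.15 µg/mL for 1 h at 4 C; z-score combines 667 nm fluorescence of each spot with its signal to noise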
[9] = target: Torsin-1A-interacting protein 1 (Homo sapiens) (UniProt Q5JTV8); assay: compound microarray binding of lysate hLAP1 – cell lysate, small-molecule microarray, COS7 lysate, 635/667 nm fluorescence, primary screen (AID 1116); conditions: 635 nm fluorescence, higher = more signal
Sequence of Torsin-1A-interacting protein 1 (Homo sapiens) (Q5JTV8 whole entry, looked up): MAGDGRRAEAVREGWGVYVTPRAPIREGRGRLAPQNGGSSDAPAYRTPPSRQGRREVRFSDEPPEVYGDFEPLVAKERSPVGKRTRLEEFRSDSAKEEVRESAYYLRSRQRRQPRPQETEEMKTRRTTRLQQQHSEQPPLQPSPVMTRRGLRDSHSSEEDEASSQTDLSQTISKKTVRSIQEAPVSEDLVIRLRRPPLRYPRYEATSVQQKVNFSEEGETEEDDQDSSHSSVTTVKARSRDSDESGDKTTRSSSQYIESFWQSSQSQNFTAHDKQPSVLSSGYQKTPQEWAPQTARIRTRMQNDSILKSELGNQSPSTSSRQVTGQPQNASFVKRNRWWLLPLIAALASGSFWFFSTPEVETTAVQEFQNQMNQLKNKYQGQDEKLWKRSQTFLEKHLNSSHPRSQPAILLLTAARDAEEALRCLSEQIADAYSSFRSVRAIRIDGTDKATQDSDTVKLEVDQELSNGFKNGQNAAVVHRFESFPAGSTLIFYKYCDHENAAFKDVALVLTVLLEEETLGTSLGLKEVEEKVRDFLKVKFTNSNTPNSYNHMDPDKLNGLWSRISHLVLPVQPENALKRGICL

[10] = target: Alpha-bungarotoxin (Bungarus multicinctus) (UniProt P60615); assay: compounds binding labelled alpha-BTX control protein – biochemical, small-molecule microarray, Alexa647 label, 635/667 nm fluorescence, artefact control for SMM control protein annotation, profiling panel (AID 1117); conditions: alpha-BTX-A647 binding fluorescence, higher = more signal
Sequence of Alpha-bungarotoxin (Bungarus multicinctus) (P60615 whole entry, looked up): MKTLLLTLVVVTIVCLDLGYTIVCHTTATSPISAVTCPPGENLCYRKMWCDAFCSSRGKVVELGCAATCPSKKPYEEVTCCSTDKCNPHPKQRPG

SMILES | composite z-score [1] | z-score [2] | composite z-score [3] | composite z-score [4] | composite z-score [5] | composite z-score [6] | composite z-score [7] | composite z-score [8] | composite z-score [9] | composite z-score [10]
COC(=O)[C@@]1(Cc2ccc(F)cc2)[C@H]2c3cc(C(=O)N(C)C)n(Cc4ccc(C)o4)c3C[C@H]2CN1C(=O)c1ccccc1 | -0.0043 | -0.8 | -1.14 | 1.81 | -0.969 | 0.749 | 1.85 | 3.48 | 5.2 | -1.73
O=C1NC(=O)C2C1C=CC(C(O)C1CC=CCC1)N2Nc1ccccn1 (stereo not given) | -0.643 | -0.268 | 0.571 | -0.282 | -0.589 | -0.0643 | -0.147 | -0.0852 | 1.22 | -0.29
COC(=O)[C@@]1(Cc2ccc(OC)cc2)[C@H]2c3cc(C(=O)N4CCCC4)n(Cc4nc5ccccc5[nH]4)c3C[C@H]2CN1C(=O)c1ccccc1 | 1.38 | -2.61 | -0.413 | 2.7 | 1.54 | 0.216 | 0.215 | 2.39 | 2.79 | 1.07
CCCC=C(CCC)[C@@H](NS(=O)(=O)c1ccc(Cl)cc1)c1ccc(C(=O)OC)cc1 | 1.31 | 0.677 | -0.0953 | -0.246 | -0.526 | -0.183 | -0.0386 | -0.201 | 0.892 | 1.29
NC(=O)[C@@]1(Cc2ccccc2)N=C(c2ccc(OCCCO)cc2)O[C@H]1c1ccccc1 | -1.02 | -0.605 | -0.949 | 1.19 | 1.2 | -0.11 | 0.629 | 1.06 | 3.1 | -0.387
COc1ccc(NN2C(C(O)c3ccc(N(C)C)cc3)C=CC3C(=O)N(C4CCCCC4)C(=O)C32)cc1 (stereo not given) | 1.42 | -0.581 | -0.146 | 1.21 | 0.651 | 0.351 | -0.0248 | 0.42 | 1.22 | 1.72
N#Cc1ccc(C(O)C2C=CC3C(=O)N(c4ccccc4)C(=O)C3N2Nc2ccccc2F)cc1 (stereo not given) | 1.29 | -0.494 | 0.262 | 0.123 | -0.564 | 0.0037 | -0.218 | -0.376 | 0.0448 | 0.175
CC1CC/C=C\[C@H]2OC34C=CCN(Cc5ccccc5)C(=O)[C@H]3N(C(C)CO)C(=O)[C@@H]4C2C(=O)O1 (stereo not given in full) | -1.75 | -0.514 | 0.267 | -0.756 | -0.857 | -0.148 | 0.0952 | -0.193 | -0.457 | -0.463
COCCCNC(=O)[C@@]1(Cc2ccccc2CN=[N+]=[N-])N=C(c2ccc(OCCCO)cc2)O[C@H]1c1ccccc1CN=[N+]=[N-] | 1.37 | -3.39 | -0.443 | 1.36 | 0.875 | 0.173 | 0.311 | -0.69 | 0.852 | 1.84
O=C1[C@@]23C=C(Br)[C@H](C[C@@H]2COC3)[C@]12CO2 | -2.09 | -1.96 | -1.16 | -1.01 | -1.25 | 0.0388 | -0.234 | 0.0256 | -0.0722 | -1.5
COC(=O)c1c(CC[C@@H](CO)NC(=O)NCCc2c[nH]c3ccccc23)oc(C(=O)Cc2ccccc2)c1C(=O)OC | 0.465 | -1.16 | 0.353 | -0.103 | -0.46 | 0.0657 | -0.0011 | -0.33 | 0.385 | -0.172
Cc1ccc(S[C@]2(C(=O)NCC(C)C)CC(=O)N(Cc3cc(C(F)(F)F)cc(C(F)(F)F)c3)[C@@H]2c2ccc(CO)cc2)cc1 | -0.716 | -0.297 | -0.419 | -0.909 | -0.468 | 0.168 | -0.153 | -0.468 | 0.489 | -0.0201
CC(C)N1CC=CC23O[C@@H]4C=CCOC(=O)[C@@H]4[C@H]2C(=O)N(CCCCCO)[C@@H]3C1=O (stereo not given in full) | -0.608 | -0.147 | -0.624 | 0.0459 | 0.395 | -0.18 | 0.0723 | -0.198 | 1.33 | -0.35
C=CC[C@]12N=C(c3ccc(OCCCO)cc3)O[C@H]1c1ccccc1N(CCS(=O)(=O)c1ccccc1)C2=O | 1.41 | -2.26 | 0.559 | 1.17 | 0.289 | 0.0775 | 0.54 | -0.484 | 0.863 | 1.02
C=C(CCCC)/C(=C/C[C@H](OC(C)=O)c1ccc(OCCO)cc1)c1cnc2ccccc2c1 | 1.43 | -2.43 | 0.52 | -0.185 | -0.378 | -0.101 | -0.0035 | -0.483 | 0.491 | 1.85
CC(=O)Nc1cc(Br)ccc1C(=O)NCc1ccccc1 | 1.09 | -0.0162 | -0.174 | 0.851 | 0.517 | -0.0346 | -0.16 | -0.196 | 0.341 | 0.809
C=CCOC(=O)[C@H]1[C@@H]2C(=O)O[C@@H](c3ccccc3)[C@@H](c3ccccc3)N2[C@@H](c2ccc(OCCOC(=O)[C@@H]3C[C@@H]4C(=O)N5CCC[C@H]5C(=O)N4[C@@H]3c3cccc(OCCO)c3)cc2)[C@]12C(=O)Nc1ccc(I)cc12 | 1.39 | -1.46 | 0.872 | 0.784 | -0.0883 | -0.0758 | 0.0098 | 0.935 | -0.571 | 1.39
C[N+](C)(C)CCCC[C@@H]1NC(=O)[C@@H]2C[C@H](C(=O)NCCCCCN)[C@H](c3ccc(O)cc3)N2C1=O | 1.34 | 0.0633 | 1.24 | 2.08 | 1.12 | 0.0775 | -0.167 | 1.57 | 1.29 | 2.13
